Most compounds without a hit are left out; they make up all but 3.5% or so of the library.
FBW7 activator = FBW7 E3 ligase activators, primary screen, biochemical, AlphaScreen, human; AlphaScreen FBW7–phospho-cyclin E peptide binding, activator screen; normalized activity (activation), % at 26.1 µM; actives 0.13% (n = 650,000); AID 1259310, 2017; in the data active means normalized activity above about 1.9%;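 further: purified mutant Fbw7 with reduced substrate affinity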
MITF primary = MITF inhibitors, primary screen, biochemical, AlphaScreen, human; Microphthalmia-associated transcription factor (Homo sapiens), O75030; AlphaScreen MITF homodimerization, bead proximity signal; inhibition, % at 2.6 µM; actives 0.91% (n = 650,000); AID 1259374, 2018; in the data active means inhibition above about 50%;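 further: 0% = vehicle wells with protein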
TEAD-YAP inh = TEAD-YAP interaction inhibition, primary screen, TEAD-YAP interaction inhibitor project, luminescence, HEK-TIYL cells | TEAD-Gal4/YAP UAS-luciferase luminescence | inhibition, % at 9.12 µM | actives 1.4% (n = 640,000) | AID 1259422, 2018; in the data active means inhibition above about 32%;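 further: 0% = median of test compound wells and 100% = reference inhibitor wells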
GPR151 activ = activators of human GPR151, primary screen, cell-based, PathHunter beta-arrestin, luminescence. G-protein coupled receptor 151 (Homo sapiens), Q8TDV0. PathHunter beta-arrestin GPR151 cells. actives 1% (n = 650,000). AID 1508602, 2020. activation, % at 11.2 µM; in the data active means activation above about 4.9%;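 further: 0% = median of compound wells and 100% = cells with positive control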
Target sequence (Q8TDV0 whole entry, looked up): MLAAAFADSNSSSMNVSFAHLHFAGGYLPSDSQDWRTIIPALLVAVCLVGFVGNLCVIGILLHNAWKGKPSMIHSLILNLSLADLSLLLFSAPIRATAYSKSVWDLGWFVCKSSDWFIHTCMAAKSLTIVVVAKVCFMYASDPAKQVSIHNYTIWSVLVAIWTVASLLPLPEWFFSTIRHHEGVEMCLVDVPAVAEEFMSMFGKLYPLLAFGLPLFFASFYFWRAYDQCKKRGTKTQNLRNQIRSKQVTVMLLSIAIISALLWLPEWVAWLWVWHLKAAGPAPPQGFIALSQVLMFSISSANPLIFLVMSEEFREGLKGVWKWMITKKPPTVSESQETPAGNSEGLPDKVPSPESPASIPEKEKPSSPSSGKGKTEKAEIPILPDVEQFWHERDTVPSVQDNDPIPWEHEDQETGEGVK
Active calls of the source: *.

SMILES	FBW7 activator	MITF primary	TEAD-YAP inh	GPR151 activ
Cc1nc2c(c(C)nn2-c2ccccc2)c(C)c1CCC(=O)NCc1cccnc1	0	-13	0	0
O=C(Nc1nc(-c2c[nH]c3ccccc23)cs1)C1CCCC1	0	-1	-56	-1
CCc1cccc(NC(=O)Nc2ccccc2)c1	1	-9	-83	0
OC(CNCC1CCCO1)COc1ccc(OCC(O)NCC2CCCO2)cc1 (stereo unspecified)	2.3*	12	6	-1
Cc1nc2c(C(=O)Nc3ccc(Cl)cc3)snc2c(=O)[nH]1	0	0	0	1
COc1ccc(CNC(=O)CCS(=O)(=O)c2ccc3c(c2)n(C)c(=O)c(=O)n3C)cc1	0	-11	4	0
Cc1ccc2c(c1)C1OCCC1C(c1cccs1)N2 (stereo unspecified)	0	0	42*	0
Cc1ccc(-n2cc(-c3ccccc3)c3c(NCCCN(C)C)ncnc32)cc1Cl	0	-2	-5	3
CCOC(=O)C(=O)Nc1nnc(C(C)C)s1	0	30	8	2
O=C(Nc1ccc2c(c1)OCO2)c1cc(C2CC2)on1	0	-13	-47	1
Cc1cccc(NC(=S)NC2CC(C)(C)NC(C)(C)C2)c1	0	-1	-2	2
CCOc1ccc(OC(=O)c2ccc(C(=O)Oc3ccc(OCC)cc3)nc2)cc1	0	-12	-6	-1
O=C(CCc1nnc(Cc2c[nH]c3ccccc23)o1)N1CCCCC1CCc1ccccn1 (stereo unspecified)	0	-3	-5	0
CCCNC(=O)c1cc(-c2ccc(Br)cc2)on1	0	-19	-50	-1
CNC(=O)c1ccccc1Nc1cc(Nc2ccc3c(c2)CC(=O)N3C)ncc1C(F)(F)F	0	-3	65*	-2
O=C1c2cccc([N+](=O)[O-])c2C(=O)c2c1cccc2[N+](=O)[O-]	0	-5	0	-1
O=C(NCCC1=CCCCC1)c1cccnc1SCc1cccc(Br)c1	0	5	-3	1
Cc1cc(NC(=O)CSc2nc3ccccc3c(=O)n2CCCC(=O)N2CCCC2)n[nH]1	0	5	54*	-1
O=C(O)c1nccnc1-c1ccc(Cn2ccc3ccccc32)cc1	0	21	-1	0
CC(C)c1ccc2nc3sc(C(=O)Nc4nccs4)c(N)c3cc2c1	0	-11	66*	1
CCCc1sc(NC(=O)c2ccc(C)cc2)c(C(=O)O)c1C	1	14	52*	-1
O=C(NCCc1ccc(Cl)cc1)c1cc2ccccc2o1	0	-2	-6	3
CCN(Cc1ccccc1)S(=O)(=O)c1cc(C(=O)Nc2cccc(Cl)c2)ccc1F	0	7	58*	1
O=C(CN1Cc2ccccc2C1)N1CCCC(c2ncncc2-c2ccncc2)C1 (stereo unspecified)	3.3*	16	4	0
Cc1ccccc1N1CCN(Cc2cccnc2)CC1	0	28	15	3
SMILES	FBW7 activator	MITF primary	TEAD-YAP inh	GPR151 activ
Cc1ccc(C(Nc2cccc(C)n2)c2ccc3cccnc3c2O)cc1 (stereo unspecified)	-1	6	76*	0
O=C(Nc1cccc(Cl)c1)Nc1ccc(I)cc1F	0	13	-5	0
O=C(CSc1ccsc1[N+](=O)[O-])Nc1cc(F)ccc1F	0	49	32*	1
CCOCCOC(=O)c1[nH]c2c(c1C)C(=O)CC(c1cc(OC)ccc1OC)C2 (stereo unspecified)	0	5	45*	-1
CCc1ccc(N(CC)C(=O)Cc2nc(-c3ccc(OC)cc3)no2)cc1	0	2	-11	-2
C=CCn1c(=NC(=O)C2=COCCO2)sc2cccc(OC)c21	0	6	-10	-1
Cc1cc(OCCCN2CCCCCC2)ccc1[N+](=O)[O-]	0	46	-1	-1
CCOC(=O)c1[nH]c(C)c(CN(C(C)=O)c2ccc(OCC)cc2)c1C	0	-1	52*	2
CNC(=O)c1ccccc1-c1nc(-c2cccc(C)c2)no1	0	-6	-12	1
COc1cc(/C=C2/C(=O)ON=C2c2ccccc2)cc(OC)c1OC	0	56*	2	-1
CC(=O)NC(c1ccc(Cl)cc1Cl)c1cc([N+](=O)[O-])c2cccnc2c1O (stereo unspecified)	-2	58*	31	1
CC(C)c1ccc2oc(-c3ccc(Cl)c(NC(=O)Cc4ccccc4)c3)nc2c1	0	-4	61*	0
CCOc1ccc(/C=C2\C(=O)ON=C2c2ccc(Cl)cc2)cc1	0	59*	14	-1
COc1ccc(C2CC(C(F)(F)F)n3nc(C(=O)NC(C)(C)CC(C)(C)C)cc3N2)cc1OC (stereo unspecified)	0	-10	-9	0
COc1ccccc1-c1nnc(SCC(=O)Nc2ccc(Br)cn2)o1	0	4	34*	1
CCOc1ccc(NCc2ccc(O)c3ncccc23)cc1	-1	62*	11	0
C/C(=N\NC(=O)c1cccc(S(=O)(=O)N2CCCC2)c1)c1ccc(C#N)cc1	0	7	0	0
CNC(=O)c1ccccc1Nc1cc(Nc2ncccc2C)ncc1C(F)(F)F	0	36	40*	-2
CC1CCCCC1NS(=O)(=O)c1ccc2[nH]c(=O)ccc2c1 (stereo unspecified)	0	-2	-3	1
O=C(Nc1ccc(Br)cc1)c1ccc(F)c(S(=O)(=O)NCC2CCCO2)c1 (stereo unspecified)	0	1	50*	1
c1ccc(Nc2nc(NCCN3CCOCC3)c3[nH]cnc3n2)cc1	0	14	-7	1
CC(C)(C)SCCNC(=O)c1ccc(Br)cc1	0	-17	-62	-1
O=C(NCNC(=S)Nc1ccccc1)c1ccccc1	0	8	3	-1
N#CC1=C(SCC(=O)Nc2ccc(Cl)c(Cl)c2)NC(=O)CC1c1ccccc1 (stereo unspecified)	0	-9	66*	-2
COc1ccc(N(C)S(=O)(=O)c2cc([N+](=O)[O-])ccc2Cl)cc1	0	4	8	1
OCCC1CCCCN1c1ccnc2c(-c3cccc4ccccc34)cnn12 (stereo unspecified)	0	-33	-29	-1
CCCc1cc(-c2onc(C)c2-c2ccc3c(c2)OCCCO3)c(O)cc1OC	0	-15	-23	-1

Assay outcomes (PubChem BioAssay)
